According to PubChem BioAssay (NCATS):
Where “and” joins values, the source holds several entries; their conditions need not be identical. Equal entries are not always repeated. Records with an inconclusive call do not appear. Unmarked numbers belong to inactive results. Calls of active or inactive are those of the source. Calls follow the shape of the dose curve; as a rule, active = well fitted curve in the direction sought with a large enough effect; inconclusive = small, poorly fitted or top-dose-only effect, or another doubt; inactive = no such curve, though single readings can be large; an effect the other way counts as inactive or inconclusive.

Legend:
[1] = Viability qHTS for spleen associated tyrosine kinase inhibitor (SYKi) drug resistant MV4-11 cells (AID 1963824); also: nearly all actives have a fitted effect of over 35% in size
How it was run: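 SYK-inhibitor-resistant MV4-11 AML cells were seeded at 500 per well onto compound and cultured 72 hours (37 °C, 5% CO2). CellTiter-Glo was then added, and after 10 min at room temperature, luminescence gave viability.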

[2] = Quantitative highthroughput screen to assess conditional lethalithy of NOMO1 cells grown in RPMI1640 with dialyzed fetal bovine serum (RPMI+ds) (AID 1963877); also: nearly all actives have a fitted effect of over 30% in size;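 as to Viability: series mostly up to about 46 µM; 100% = DMSO control wells and 0% = empty wells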
How it was run: (§1)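 Each medium arm—HPLM with 10% dialyzed FBS, or RPMI1640 with 5 mM glucose and 10% untreated or dialyzed FBS—was screened against an 11-point, 3-fold compound titration for 48 h at 37 °C, with CellTiter-Glo luminescence as endpoint.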

[3] = Quantitative highthroughput screen to assess conditional lethalithy of NOMO1 cells grown in Human Plasma-Like Medium with dialyzed fetal bovine serum (HPLM+ds) (AID 1963878); also: nearly all actives have a fitted effect of over 35% in size;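 as to Viability: 100% = DMSO wells and 0% = empty wells on each plate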
How it was run: as §1

[4] = Quantitative highthroughput screen to assess conditional lethalithy of P12 Ichikawa cells grown in Human Plasma-Like Medium with dialyzed fetal bovine serum (HPLM+ds) (AID 1963879); details: Potency: viability; also: nearly all actives have a fitted effect of over 35% in size; as to Viability: series mostly up to about 46 µM
How it was run: as §1

[5] = Quantitative highthroughput screen to assess conditional lethalithy of P12 Ichikawa cells grown in RPMI1640 with dialyzed fetal bovine serum (RPMI+ds) (AID 1963880); details: Potency: P12-Ichikawa viability; also: nearly all actives have a fitted effect of over 35% in size;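 as to Viability: 100% = DMSO wells and 0% = empty wells on each plate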
How it was run: as §1

[6] = Quantitative highthroughput screen to assess conditional lethalithy of P12 Ichikawa cells grown in RPMI1640 with untreated serum (RPMI+s) (AID 1963881); details: Potency: viability; also: nearly all actives have a fitted effect of over 35% in size;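 as to Viability: series mostly up to about 46 µM; 100% = DMSO wells and 0% = empty wells without cells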
How it was run: as §1

[7] = Cellular viability qHTS for adrenocortical cancer (ACC) cell line SW-13 (AID 1963989); details: SW-13 ACC cells viability, CellTiter-Glo, 48 h; activity (max response): active compounds read low; also: nearly all actives have a fitted effect of over 65% in size;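 as to activity (max response): cells grown in serum-free medium with ITS supplement; % is scaled to controls: 0 for no effect and ±100 for the full control effect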
How it was run: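 IC50 and maximal-response values come from four-parameter logistic fits of titration data. SW-13 cells in serum-free medium received compounds (up to 46 uM final) for 48 h before CellTiter-Glo luminescence.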

[8] = Quantitative highthroughput screen to assess conditional lethalithy of SEM cells grown in Human Plasma-Like Medium with dialyzed fetal bovine serum (HPLM+ds) (AID 1963882); also: nearly all actives have a fitted effect of over 35% in size; as to Viability: series mostly up to about 46 µM
How it was run: as §1

[9] = Quantitative highthroughput screen to assess conditional lethalithy of SEM cells grown in RPMI1640 with unreated serum (RPMI+s) (AID 1963883); also: nearly all actives have a fitted effect of over 35% in size;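 as to Viability: 100% = DMSO wells and 0% = empty wells without cells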
How it was run: as §1

[10] = Quantitative highthroughput screen to assess conditional lethalithy of SEM cells grown in RPMI1640 with dialyzed fetal bovine serum (RPMI+ds) (AID 1963884); also: nearly all actives have a fitted effect of over 35% in size;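 as to Viability: series mostly up to about 46 µM; 100% = DMSO control wells and 0% = empty wells without cells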
How it was run: as §1

[11] = Cellular viability qHTS for adrenocortical cancer (ACC) cell line NCI-H295R (AID 1963990); also: nearly all actives have a fitted effect of over 60% in size
How it was run: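 Adrenocortical carcinoma cells, suspended at 300 000 cells/mL in serum-free DMEM plus ITS, rested overnight before pin transfer of compound. After two days' incubation, ATP-dependent luminescence was recorded and curve-fitted.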
Potency is read from the fitted curve at half-maximal effect.

Structure (SMILES): CNc1nc(Nc2ccc(C(=O)N3CCOCC3)cc2OC)ncc1Cl
- Potency [1]: 5.8 µM (active)
- Potency [2]: inactive
- Potency [3]: inactive
- Potency [4]: inactive
- Potency [5]: inactive
- Potency [6]: inactive
- activity (max response) [7]: -6.87%

Structure (SMILES): CCN1CCN(Cc2ccc(-c3cc4c(N[C@H](C)c5ccccc5)ncnc4[nH]3)cc2)CC1
- Potency [1]: 1.86 µM (active)
- Potency [3]: 20.9 µM (active)
- Potency [8]: 16.6 µM (active)
- Potency [9]: 14.8 µM (active)
- Potency [10]: 18.7 µM (active)
- Potency [7]: 4.47 µM (active)
- Potency [11]: 31.6 µM (active)

Structure (SMILES): Nc1nc(=O)n([C@H]2C[C@H](O)[C@@H](CO)O2)cc1F
- Potency [1]: 0.0295 µM (active)
- Potency [2]: 0.0209 µM (active)
- Potency [5]: 0.0833 µM (active)
- Potency [6]: 0.105 µM (active)

Structure (SMILES): Nc1nccc(Oc2ccc(NC(=O)c3c[nH]cc(-c4ccc(F)cc4)c3=O)cc2F)c1Cl
- Potency [1]: 0.0291 µM (active)
- Potency [3]: 20.9 µM (active)
- Potency [5]: 26.4 µM (active)
- Potency [7]: 8.91 µM (active)
- Potency [11]: 10 µM (active)

Structure (SMILES): CNCc1ccc(-c2[nH]c3cc(F)cc4c3c2CCNC4=O)cc1
- Potency [1]: 20.6 µM (active) and 14.8 µM (active)
- Potency [2]: inactive
- Potency [3]: inactive
- Potency [4]: inactive
- Potency [5]: inactive
- Potency [6]: inactive
- Potency [8]: inactive
- Potency [10]: inactive
- Potency [11]: inactive

Structure (SMILES): Clc1ccc(COC(Cn2ccnc2)c2ccc(Cl)cc2Cl)c(Cl)c1 (stereo not drawn)
- Potency [1]: 11.8 µM (active)
- Potency [3]: inactive
- Potency [8]: inactive
- Potency [7]: 17.8 µM (active)

Structure (SMILES): CCCCCCCCCCCC(CC1OC(=O)C1CCCCCC)OC(=O)C(CC(C)C)NC=O (stereo not drawn)
- Potency [1]: 3.72 µM (active)
- Potency [4]: 20.9 µM (active)
- Potency [5]: 23.5 µM (active)
- Potency [6]: 20.9 µM (active)
- Potency [8]: 18.7 µM (active)
- Potency [9]: 5.9 µM (active)
- Potency [10]: 11.8 µM (active)
- activity (max response) [7]: 11.6%
- Potency [11]: inactive

Structure (SMILES): O=C(NCc1ccncc1)C12C[C@H]3C[C@@H](C1)CC(c1ccc(Cl)cc1)(C3)C2
- Potency [1]: 11.8 µM (active)
- Potency [3]: 18.7 µM (active)
- Potency [4]: 11.8 µM (active)
- Potency [5]: 20.9 µM (active)
- Potency [6]: 20.9 µM (active)
- Potency [8]: 14.8 µM (active)
- Potency [9]: 7.43 µM (active)
- Potency [10]: 13.2 µM (active)
- Potency [11]: inactive

Structure (SMILES): CC(C)n1cnc2c(NCCCCCCNC(=O)OC(C)(C)C)nc(NCCO)nc21
- Potency [1]: 14.8 µM (active)
- Potency [2]: inactive
- Potency [3]: inactive
- Potency [8]: inactive
- Potency [11]: inactive

Structure (SMILES): CCOC(=O)c1c(CSc2ccccc2)n(C)c2cc(Br)c(O)c(CN(C)C)c12
- Potency [1]: 10.5 µM (active)
- Potency [2]: 16.6 µM (active)
- Potency [3]: inactive
- Potency [4]: inactive
- Potency [8]: inactive
- Potency [10]: inactive

Structure (SMILES): O=C(NOC[C@H](O)CO)c1ccc(F)c(F)c1Nc1ccc(I)cc1F
- Potency [1]: 0.164 µM (active)
- Potency [2]: 0.0332 µM (active)
- Potency [3]: 0.148 µM (active)
- Potency [4]: 20.9 µM (active)
- Potency [8]: 7.43 µM (active)
- Potency [9]: 11.8 µM (active)
- Potency [10]: 11.8 µM (active)

Structure (SMILES): NCCCC(O)(P(=O)(O)O)P(=O)(O)O
- Potency [1]: inactive
- Potency [2]: 16.6 µM (active)
- Potency [8]: 16.6 µM (active)
- Potency [9]: 2.96 µM (active)
- Potency [10]: 3.72 µM (active)
- activity (max response) [7]: -4.27%

Structure (SMILES): CN1CCN(C2=Nc3cc(Cl)ccc3Nc3ccccc32)CC1
- Potency [1]: inactive
- Potency [2]: inactive
- Potency [4]: inactive
- Potency [5]: inactive
- Potency [6]: inactive
- activity (max response) [7]: -14.9%

Structure (SMILES): O=C(Nc1ncc(-c2cc(C(F)F)nn2-c2c(Cl)cccc2Cl)s1)C1CC1
- Potency [1]: 0.372 µM (active)
- Potency [4]: 0.935 µM (active)
- Potency [5]: 1.18 µM (active)
- Potency [6]: 0.935 µM (active)
- Potency [8]: 1.32 µM (active)
- Potency [9]: 1.18 µM (active)
- Potency [10]: 1.32 µM (active)
- Potency [7]: 0.316 µM (active)

Structure (SMILES): O=c1cc(-c2ccccc2)oc2cc(O)cc(O)c12
- Potency [1]: 16.6 µM (active)
- Potency [3]: 23.5 µM (active)
- Potency [4]: 26.4 µM (active)
- Potency [5]: 23.5 µM (active)
- Potency [6]: 20.9 µM (active)
- Potency [8]: 16.6 µM (active)
- Potency [9]: 11.8 µM (active)
- Potency [10]: 16.6 µM (active)

Structure (SMILES): CCN(CC)CCCCNc1nc2cc(Cl)c(Cl)cc2nc1-c1ccc(-c2cccs2)s1
- Potency [1]: 4.68 µM (active)
- Potency [3]: 20.9 µM (active)
- Potency [5]: 26.4 µM (active)
- Potency [11]: 7.08 µM (active)

Structure (SMILES): OC[C@H]1OC(O)C[C@@H](O)[C@H]1O (stereo partly drawn)
- Potency [1]: inactive
- Potency [4]: inactive
- Potency [5]: inactive
- Potency [6]: inactive
- Potency [8]: inactive
- Potency [9]: inactive
- Potency [10]: inactive
- activity (max response) [7]: 7.09%
- Potency [11]: inactive

Structure (SMILES): CC(=O)OC1C(C)OC(Oc2c(-c3ccc(O)cc3)oc3cc(O)cc(O)c3c2=O)C(O)C1OC(C)=O (stereo not drawn)
- Potency [1]: 20.9 µM (active)
- Potency [2]: inactive
- Potency [4]: inactive
- Potency [5]: inactive
- Potency [6]: inactive
- Potency [8]: inactive
- Potency [10]: inactive
- Potency [11]: inactive

Structure (SMILES): O=c1[nH]c(=O)n(C2CCCO2)cc1F (stereo not drawn)
- Potency [1]: 18.6 µM (active)
- Potency [2]: inactive
- Potency [3]: inactive
- Potency [4]: inactive
- Potency [8]: inactive
- activity (max response) [7]: 4.88%
- Potency [11]: inactive
